Among the data in the supplement of paper PMC13380429 are morphology score values, retold here.

The subject of this experiment is Vero E6 infected with SARS-CoV-2. In words: morphology score (similarity to uninfected cells); higher = more like uninfected cells. Conditions: 24 h.
The compound `Clc1cccc(/C=N/N=C/c2cccc(Cl)c2)c1` [3,3'-dichlorobenzaldazine] (10 µM) registered a morphology score of 0.288.

In turn, `CCCCCC(O)CCCC(=O)O` (stereo unspecified) (10 µM) had a morphology score of 0.00301.

On to `c1cc2c(cc1C1CCCCC1)c1c3n2CCNC3CCC1` (stereo unspecified) [tetrindole] (0.833333 µM), for which the morphology score was -6.12e-06.

`c1ccc2nc(N3CCNCC3)ccc2c1` [quipazine] (10 µM) returned a morphology score of 0.118.

`CCCCCCCCCCCCCCCCOc1nc2ccc(C)cc2c(=O)o1` [cetilistat] (10 µM): the morphology score was -0.00505.

The compound `CC1(C)CC(=O)c2c(C(F)(F)F)nn(-c3ccc(C(N)=O)c(N[C@H]4CC[C@H](OC(=O)CN)CC4)c3)c2C1` (10 µM) yielded a morphology score of 0.127.

`CCCC[C@]1(CC)CS(=O)(=O)c2cc(CNC(CC(=O)O)CC(=O)O)c(OC)cc2[C@@H](c2ccccc2)N1` (10 µM) showed a morphology score of 0.0912.

`CC1/C=C/C=C/C=C/C=C/C=C/C=C/C=C/C(OC2O[C@H](C)[C@@H](O)[C@H](N)[C@@H]2O)CC(O)C(C(=O)O)C(O)CC(=O)CC(O)CC(O)CC(O)CC(=O)CCCC(=O)CC(=O)OC1C(C)CC(C)C(O)CC(=O)c1ccc(N)cc1` (stereo partly specified) [candicidin] (0.833333 µM) had a morphology score of 0.198.

With `COc1ccc2[nH]c([S+]([O-])Cc3ncc(C)c(OC)c3C)nc2n1` (stereo unspecified) [tenatoprazole] (10 µM), the morphology score was determined as 0.162.

For the compound `Cc1cc(Nc2ncc(Cl)c(Nc3ccccc3S(=O)(=O)C(C)C)n2)c(OC(C)C)cc1C1CCNCC1` [ceritinib] (0.833333 µM), the morphology score was 0.182.

For `O=c1c2ccccc2nc2n1CCc1c-2[nH]c2ccccc12` [rutaecarpine] (10 µM), the morphology score was determined as 0.246.

In the case of `CCCN1CC(NS(=O)(=O)N(CC)CC)CC2Cc3c(O)cccc3CC21` (stereo unspecified) [quinagolide] (10 µM), the morphology score is -0.243.

On to `CC[C@H](CO)Nc1nc(NCc2ccccc2)c2ncn(C(C)C)c2n1` [roscovitine] (10 µM), for which the morphology score was -0.0602.

In the case of `CC(C(=O)O)c1ccc(CC2CCCC2=O)cc1` (stereo unspecified) [loxoprofen] (10 µM), the morphology score is -0.0253.

`CC1=C(CC(=O)O)c2cc(F)ccc2/C1=C\c1ccc([S+](C)[O-])cc1` (stereo unspecified) [sulindac] (10 µM): the morphology score was determined as 0.0804.

For `CC(=O)O[C@]1(C(C)=O)CC[C@H]2[C@@H]3C[C@H](C)C4=CC(=O)C=C[C@]4(C)[C@@]3(F)[C@@H](O)C[C@@]21C` [fluorometholone-acetate] (10 µM), the morphology score was 0.0758.

As for `O=C(O)Cc1cccnc1C(=O)O` [homoquinolinic-acid] (10 µM), the morphology score stood at 0.0575.

Take `COc1ccc(CCNCc2ccc(OCc3ccc(Cl)nc3)c(OC)c2)cc1OC` (10 µM): the morphology score was 0.078.

Turning to `CCCc1c(OCCCOc2ccc(OCC(=O)O)cc2)ccc(C(C)=O)c1O` (10 µM), the morphology score amounted to 0.0635.

In turn, `CC(=O)OCC(=O)[C@H]1CC[C@H]2[C@@H]3CCC4=CC(=O)CC[C@]4(C)[C@H]3CC[C@]12C` [deoxycorticosterone-acetate] (10 µM) gave a morphology score of -0.0375.

In turn, `CCOc1ccc(NC(C)=O)cc1` [phenacetin] (10 µM) returned a morphology score of -0.129.

Compound `CC(C)Oc1ccc(-c2nn([C@@H](C)c3oc4ccc(F)cc4c(=O)c3-c3cccc(F)c3)c3ncnc(N)c23)cc1F` (10 µM) displayed a morphology score of 0.0291.

Regarding `c1ccc(CNCc2ccc(CN3CCCNCCNCCCNCC3)cc2)nc1` (10 µM), the morphology score came to 0.129.

For the compound `CNC(=O)c1cccc(-c2ccc3c(N4CCOC[C@@H]4C)nc(N4CCOC[C@@H]4C)nc3n2)c1` (10 µM), the morphology score is -0.219.

For the compound `C[C@H](/C=C/[C@H](C)C(C)(C)O)[C@H]1CC[C@H]2/C(=C/C=C3C[C@@H](O)C[C@H](O)C3)CCC[C@]12C` [paricalcitol] (10 µM), the morphology score was determined as 0.0995.

Compound `N[C@@H](Cc1ccc(Cl)cc1)C(=O)O` (racemic) [fenclonine-(+/-)] (10 µM) returned a morphology score of 0.00322.

`O=C(O)CCC(=O)OC[C@@H](NC(=O)C(Cl)Cl)[C@H](O)c1ccc([N+](=O)[O-])cc1` [chloramphenicol-sodium-succinate] (10 µM) had a morphology score of 0.049.

Regarding `CCC(C)n1ncn(-c2ccc(N3CCN(c4ccc(OCC5COC(Cn6cncn6)(c6ccc(Cl)cc6Cl)O5)cc4)CC3)cc2)c1=O` (stereo unspecified) [itraconazole] (10 µM), the morphology score came out at 0.0302.

Compound `Cc1ccc(F)c(NC(=O)Nc2ccc(-c3cccc4[nH]nc(N)c34)cc2)c1` [linifanib] (10 µM) yielded a morphology score of -0.188.

As to `NCCc1ccc(O)c(O)c1` [dopamine] (10 µM), the morphology score was -0.112.

`C[C@]12CC[C@H](O)C[C@H]1CC[C@@H]1[C@@H]2C[C@@H](O)[C@]2(C)[C@@H](C3=CC(=O)OC3)CC[C@]12O` [digoxigenin] (0.833333 µM) registered a morphology score of -0.000579.
